SMILES strings stand for the structures. Results filed as inconclusive are left out. Calls of active or inactive are those of the source.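 Rule for the calls, unless noted: active = normalized viability below 100% at a tested concentration; inactive = the rest.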

Experiment [1] is described as follows: viability loss in pontine glioma line – cell-based, JHH-DIPG-1, MIPE4.0, CellTiter-Glo, qHTS, dose response (AID 1347062; cut-off not given, nearly all actives have AC50 up to about 27 µM;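 for AC50: cells exposed to compound for two days before readout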). The settings on record: JHH-DIPG-1 viability, CellTiter-Glo ATP luminescence. A general note: In ATP-based viability assays light output follows the ATP content of the culture.
The nature of experiment [2]: viability loss in pontine glioma line – cell-based, SU-DIPG-IV, MIPE4.0, CellTiter-Glo, qHTS, dose response (AID 1347063; cut-off not given, nearly all actives have AC50 up to about 30 µM;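 note: compound exposure lasted 48 hours before the viability readout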). The settings on record: CellTiter-Glo ATP luminescence.
The nature of experiment [3]: growth inhibition of DIPG cells – cell-based, MIPE4.0 library, CellTiter-Glo luminescence, qHTS (AID 1347066; cut-off not given, nearly all actives have AC50 up to about 30 µM;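 note: cells exposed to compound for 48 hours before readout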). The settings on record: SU-DIPG-VI viability, CellTiter-Glo ATP luminescence.
A short description of experiment [4]: viability loss in pontine glioma line – cell-based, SU-DIPG-XIII, MIPE4.0, CellTiter-Glo, qHTS, dose response (AID 1347061; cut-off not given, nearly all actives have AC50 up to about 37 µM;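 note: cells exposed to compound for 48 hours before readout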). The settings on record: CellTiter-Glo ATP luminescence.
Experiment [5] in a line: viability loss in pontine glioma line – cell-based, SU-DIPG-XXV, MIPE5.0, CellTiter-Glo, qHTS, dose response (AID 1347065; cut-off not given, nearly all actives have AC50 up to about 26 µM;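 note: cells exposed to compound for 48 hours before ATP readout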). The settings on record: CellTiter-Glo ATP luminescence.
The nature of experiment [6]: JHH-DIPG-1 glioma cell viability, MIPE5.0 library, CellTiter-Glo luminescence, qHTS (AID 1347067; cut-off not given, nearly all actives have AC50 up to about 26 µM;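 note: cells exposed to compound for 48 hours before readout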). The settings on record: JHH-DIPG-1 glioma viability, CellTiter-Glo ATP luminescence.
Experiment [7] can be described thus: viability loss with induced miR-34 in A549 – imaging, A549 dox-inducible miR-34, nuclei and caspase counts, primary screen (AID 1347080;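 active = compounds whose cell count with miR-34 switched on is under 0.7 times the count with it off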). The settings on record: A549 miR-34 inducible, Hoechst nuclei count, 48 h.
The nature of experiment [8]: MELAS cybrid and Rieske KO viability enhancers – cell-based, MELAS cybrids, Rieske KO mouse fibroblasts, CellTiter-Glo, primary screen (AID 1508586;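 active = mean z-score across replicates of 1.96 or higher in either the MELAS or the Rieske mutant cell line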;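 note: z relative to plate mean and SD of compound and empty wells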). The settings on record: low glucose.
Experiment [9] can be described thus: galactose survival enhancers in mitochondrial complex I cybrids – cell-based, galactose medium, ATP luminescence, primary screen (AID 1645843;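 active = z-score of at least 1.8 in each of two replicates, scored against plate mean and spread of sample wells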;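 note: positive z means more ATP and so rescue of galactose-driven cybrid death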). The settings on record: complex I mutant cybrid cells, 72 h, stronger effect = higher value.
Experiment [10] can be described thus: viability loss in pontine glioma line – cell-based, SU-DIPG-XIII, MIPE5.0, CellTiter-Glo, qHTS, dose response (AID 1347064; cut-off not given, nearly all actives have AC50 up to about 23 µM;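 for AC50: cells exposed to compound for 48 hours before the viability read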). The settings on record: CellTiter-Glo ATP luminescence.
The nature of experiment [11]: growth inhibition of DIPG cells – cell-based, MIPE5.0 library, qHTS (AID 1347068; cut-off not given, nearly all actives have IC50 up to about 30 µM;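 for IC50: cells exposed to compound for 48 hours before viability readout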). The settings on record: SU-DIPG-XXV viability. For orientation: In qHTS, concentration-response curves come from the screen itself.
Experiment [12] can be described thus: drug combination growth inhibition, ovarian cancer – cell-based, oncology-focused library, rucaparib conditional, profiling panel (AID 1508598). The settings on record: patient-derived ovarian cancer cells, CellTiter-Glo viability, 144 h, stronger effect = lower value.
The mark [13] stands for this setting: measured here: relative caspase fold change +Dox/-Dox.
[14] abbreviates: measured here: total cells with miR-34 induction, stronger effect = lower value.
[15] abbreviates: measured here: total cells without miR-34 induction.
The mark [16] stands for this setting: MELAS cybrid survival, CellTiter-Glo 48 h, stronger effect = higher value.
The mark [17] stands for this setting: Rieske KO mouse fibroblast survival, CellTiter-Glo 72 h.

Turning to `CC[C@@H]1[C@@H](C)O[C@@](O)([C@@H](C)[C@H](O)[C@H](C)[C@H]2OC(=O)/C=C/C=C/[C@H](C)[C@@H]([C@@H](C)[C@@H](O)[C@H](C)[C@@]3(O)C[C@@H](O[C@H]4C[C@H](O)[C@H](O)[C@H](C)O4)[C@H](CC)[C@@H](C)O3)OC(=O)/C=C/C=C/[C@@H]2C)C[C@H]1O[C@H]1C[C@H](O)[C@H](O)[C@H](C)O1`, the AC50 in [1] was 0.59 µM (active); in experiment [2], 0.743 µM (active); in experiment [3], 0.469 µM (active).
Consider `Cc1sc2c(c1C)C(c1ccc(Cl)cc1)=N[C@@H](CC(=O)OC(C)(C)C)c1nnc(C)n1-2`, for which the AC50 in experiment [4] was 18.7 µM (active); in experiment [5] it was 2.63 µM (active); in experiment [6], 16.6 µM (active).
As to `C[C@](O)(CS(=O)(=O)c1ccc(F)cc1)C(=O)Nc1ccc(C#N)c(C(F)(F)F)c1`, the AC50 in experiment [1] was 2.35 µM (active); in experiment [2] it was 1.66 µM (active). Also, the fold change in experiment [7] (stronger effect = lower value) is 0.814 (inactive); in [7] (setting [13]) it was 0.512. Further, the results for the cell count in experiment [7] (setting [14]) and in [7] (setting [15]) were 7480 and 9190, respectively. Moreover, the z-score in experiment [8] (setting [16]) was 0.389 (inactive); in experiment [8] (setting [17]) it was -0.102; in experiment [9], -0.71 (inactive).
As for `Cc1c(N)nc([C@H](CC(N)=O)NC[C@@H](N)C(N)=O)nc1C(=O)N[C@H](C(=O)N[C@@H](C)[C@H](O)[C@@H](C)C(=O)N[C@@H](C(=O)NCCc1nc(-c2nc(C(=O)NCCC[S+](C)C)cs2)cs1)[C@@H](C)O)C(O[C@H]1O[C@H](CO)[C@H](O)[C@@H](O)[C@H]1O[C@H]1O[C@H](CO)[C@@H](O)[C@H](OC(N)=O)[C@@H]1O)c1cnc[nH]1` (stereo partly drawn), the molecule was classed as inactive in experiment [4], in [1], in experiment [10], in experiment [3], in experiment [6] and in experiment [11]. In addition, the AC50 in experiment [2] was 1.87 µM (active). The viability in [12] (at 0.000305 µM, OCI-C5x cells, with rucaparib 10 µM, 100% = cells with rucaparib alone) is 106% (inactive); in experiment [12] (at 0.000305 µM, OCI-C5x cells, without rucaparib) it was 102% (inactive); in [12] (at 0.000305 µM, OCI-P5x cells, with rucaparib 20 µM, 100% = cells with rucaparib alone), 109% (inactive); in experiment [12] (at 0.000305 µM, OCI-P5x cells, without rucaparib), 102% (inactive); in [12] (at 0.00122 µM, OCI-C5x cells, with rucaparib 10 µM, 100% = cells with rucaparib alone) it was 109% (inactive); in [12] (at 0.00122 µM, OCI-C5x cells, without rucaparib), 107% (inactive). Besides, the viability in [12] (at 0.00122 µM, OCI-P5x cells, with rucaparib 20 µM, 100% = cells with rucaparib alone) is 106% (inactive); in experiment [12] (at 0.00122 µM, OCI-P5x cells, without rucaparib), 97.2% (active); in experiment [12] (at 0.00488 µM, OCI-C5x cells, with rucaparib 10 µM, 100% = cells with rucaparib alone), 120% (inactive); in experiment [12] (at 0.00488 µM, OCI-C5x cells, without rucaparib) it was 100% (inactive); in experiment [12] (at 0.00488 µM, OCI-P5x cells, with rucaparib 20 µM, 100% = cells with rucaparib alone), 96% (active); in [12] (at 0.00488 µM, OCI-P5x cells, without rucaparib), 94.3% (active). Further, the viability was 104% (inactive) in [12] (at 0.0195 µM, OCI-C5x cells, with rucaparib 10 µM, 100% = cells with rucaparib alone); 90.7% (active) in experiment [12] (at 0.0195 µM, OCI-C5x cells, without rucaparib); 88.2% (active) in [12] (at 0.0195 µM, OCI-P5x cells, with rucaparib 20 µM, 100% = cells with rucaparib alone); 84.4% (active) in [12] (at 0.0195 µM, OCI-P5x cells, without rucaparib); 103% (inactive) in [12] (at 0.0781 µM, OCI-C5x cells, with rucaparib 10 µM, 100% = cells with rucaparib alone); 95% (active) in experiment [12] (at 0.0781 µM, OCI-C5x cells, without rucaparib). In addition, the viability in experiment [12] (at 0.0781 µM, OCI-P5x cells, with rucaparib 20 µM, 100% = cells with rucaparib alone) is 94.6% (active); in experiment [12] (at 0.0781 µM, OCI-P5x cells, without rucaparib), 85.9% (active); in experiment [12] (at 0.313 µM, OCI-C5x cells, with rucaparib 10 µM, 100% = cells with rucaparib alone) it was 86.7% (active); in [12] (at 0.313 µM, OCI-C5x cells, without rucaparib), 84.5% (active); in experiment [12] (at 0.313 µM, OCI-P5x cells, with rucaparib 20 µM, 100% = cells with rucaparib alone), 76.8% (active); in experiment [12] (at 0.313 µM, OCI-P5x cells, without rucaparib) it was 57.6% (active). For the same molecule, the viability in experiment [12] (at 1.25 µM, OCI-C5x cells, with rucaparib 10 µM, 100% = cells with rucaparib alone) was 74.8% (active); in experiment [12] (at 1.25 µM, OCI-C5x cells, without rucaparib), 69.9% (active); in [12] (at 1.25 µM, OCI-P5x cells, with rucaparib 20 µM, 100% = cells with rucaparib alone), 62.8% (active); in experiment [12] (at 1.25 µM, OCI-P5x cells, without rucaparib), 39.3% (active); in experiment [12] (at 5 µM, OCI-C5x cells, with rucaparib 10 µM, 100% = cells with rucaparib alone), 53.8% (active); in experiment [12] (at 5 µM, OCI-C5x cells, without rucaparib), 47.2% (active). In addition, the viability in experiment [12] (at 5 µM, OCI-P5x cells, with rucaparib 20 µM, 100% = cells with rucaparib alone) is 39.6% (active); in experiment [12] (at 5 µM, OCI-P5x cells, without rucaparib) it was 21.3% (active).
For `C[C@@H]1O[C@@H](O[C@@H]2C=C3CC[C@H]4[C@@H](CC[C@]5(C)[C@H](c6ccc(=O)oc6)CC[C@@]45O)[C@@]3(C)CC2)[C@H](O)[C@H](O)[C@@H]1O`, the concentration at half-maximal activity (AC50) in experiment [4] is 0.00935 µM (active); in experiment [1], 0.00469 µM (active); in experiment [2] it was 0.0209 µM (active); in experiment [3], 0.00743 µM (active).
With `COC[C@H]1OC(=O)c2coc3c2[C@@]1(C)C1=C(C3=O)[C@@H]2CC[C@H](O)[C@@]2(C)C[C@H]1OC(C)=O`, the AC50 in experiment [4] is 16.6 µM (active); in experiment [2], 1.18 µM (active); in experiment [10] it was 9.34 µM (active); in experiment [5], 1.66 µM (active); in experiment [3] it was 14.8 µM (active); in experiment [6], 5.9 µM (active). Also, the molecule was called inactive in experiment [11].
Consider `O=C(NCC1CCOCC1)c1cnc(Nc2ccc(Cl)cc2Cl)nc1C(F)(F)F`, for which the outcome in experiment [4], in [10], in [5], in experiment [3], in experiment [6] and in [11] was inactive. The AC50 in experiment [1] is 18.7 µM (active); in experiment [2], 10.5 µM (active). For the same molecule, the fold change in [7] (stronger effect = lower value, cell number ratio, induced over uninduced) was 0.931 (inactive); in experiment [7] (setting [13]), 1.15. Moreover, the cell count in [7] (setting [14]) worked out at 8190; in experiment [7] (setting [15]), 8790. For the same molecule, the z-score is -0.266 (inactive) in experiment [8] (setting [16]) and -0.797 in [8] (setting [17]).
For the molecule `CN1CCN(c2ccc([N+](=O)[O-])c3no[n+]([O-])c23)CC1`, the AC50 in experiment [1] was 23.5 µM (active); in experiment [2], 16.6 µM (active); in experiment [10] it was 16.6 µM (active); in experiment [5], 18.6 µM (active); in experiment [6], 23.5 µM (active). Moreover, the call in experiment [11] was inactive.
Consider `COC1(CS(=O)c2ccccc2)CCN(CCc2c[nH]c3ccc(F)cc23)CC1` (stereo not drawn), for which the molecule was classed as inactive in experiment [4], in experiment [1], in experiment [2], in [10], in experiment [3] and in experiment [6]. Besides, the result in experiment [11] was inactive.
On to `CO/C1=C/C(C)=C\[C@@H](C)[C@@H](O)[C@@H](C)C/C(C)=C\C=C/[C@H](OC)[C@@H]([C@@H](C)[C@@H](O)[C@H](C)[C@@]2(O)C[C@@H](O)[C@H](C)[C@@H](C(C)C)O2)OC1=O`, for which the AC50 in [1] was 11.8 µM (active); in experiment [2], 9.35 µM (active); in experiment [5] it was 0.393 µM (active); in experiment [3], 3.72 µM (active); in [6], 9.86 µM (active). The IC50 in experiment [11] was 0.0494 µM (active).
Turning to `CC(C)N(CCNC(=O)CN1CCCC1=O)C(C)C`, the outcome in [4], in experiment [1], in experiment [2] and in experiment [3] was inactive. Further, the figures for the fold change in [7] (stronger effect = lower value) and in experiment [7] (setting [13]) were 0.88 (inactive) and 0.862, respectively. Also, the results for the cell count in experiment [7] (setting [14]) and in [7] (setting [15]) were 9340 and 10600, respectively. Besides, the z-score in [8] (setting [16]) was -0.352 (inactive); in experiment [8] (setting [17]), 0.7.

Broadly, the AC50 is the concentration at which the activity in the assay is half-maximal. As a reminder, the viability is a read-out of living cells in per cent, often relative to untreated cells. As usually defined, the IC50 is the point on the concentration scale where inhibition reaches its midpoint.
